Data from PubChem BioAssay (Tox21).
Values without a mark were called inactive. Results filed as inconclusive are left out. Where a call stands in place of a potency, no number is given. Active and inactive are the calls of the source. Unless noted, the call rests on the fitted dose curve; in most records, active means well fitted curve in the direction sought with a large enough effect in the repeat runs; inconclusive means weak or mixed curves; inactive means no such curve, though single readings can be large; an effect the other way counts as inactive or inconclusive.

How the values were obtained:
[1] = qHTS assay to identify small molecule antagonists of the estrogen related receptor (ERR) signaling pathway from Tox21 library - cell viability counter screen (AID 1224834); further: nearly all actives have a fitted effect of over 30% in size; further: potency means the concentration at half of the fitted maximal effect
In short: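 ERR reporter cells were plated 6 h before compound addition, then exposed to test compounds in DMSO for 17.5 h at 37 C. Viability was read as CellTiter-Fluor fluorescence after a 30-minute incubation at 37 C.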

[2] = target: Luciferin 4-monooxygenase (Photinus pyralis) (UniProt P08659); assay: qHTS assay to identify small molecule inhibitors of firefly luciferase (AID 1224835); further: nearly all actives have a fitted effect of over 25% in size
Luciferin 4-monooxygenase (Photinus pyralis), sequence (P08659 whole entry, looked up): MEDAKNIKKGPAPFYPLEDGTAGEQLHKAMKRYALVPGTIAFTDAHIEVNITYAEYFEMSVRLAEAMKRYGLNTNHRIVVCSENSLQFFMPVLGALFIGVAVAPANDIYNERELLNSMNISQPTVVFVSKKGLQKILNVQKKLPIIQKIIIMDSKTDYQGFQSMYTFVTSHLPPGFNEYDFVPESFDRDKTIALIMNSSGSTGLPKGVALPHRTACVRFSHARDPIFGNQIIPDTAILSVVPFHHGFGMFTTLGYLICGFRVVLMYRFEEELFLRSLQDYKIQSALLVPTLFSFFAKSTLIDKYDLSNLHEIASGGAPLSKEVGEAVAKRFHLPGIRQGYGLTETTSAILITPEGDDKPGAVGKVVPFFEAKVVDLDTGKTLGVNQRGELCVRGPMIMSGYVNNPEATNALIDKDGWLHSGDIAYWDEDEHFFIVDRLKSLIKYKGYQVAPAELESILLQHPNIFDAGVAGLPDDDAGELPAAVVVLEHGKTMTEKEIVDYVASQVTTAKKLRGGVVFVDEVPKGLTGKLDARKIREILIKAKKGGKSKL
In short: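 Quantitative HTS format; KM concentrations of both substrates. Purified P. pyralis FLuc activity quantified from luminescence images.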

[3] = target: Nuclear receptor subfamily 1 group I member 3 (Homo sapiens) (UniProt Q14994); assay: qHTS assay to identify small molecule antagonists of the constitutive androstane receptor (CAR) signaling pathway (AID 1224838); further: nearly all actives have a fitted effect of over 40% in size; further: potency means the concentration at half of the fitted maximal effect
Nuclear receptor subfamily 1 group I member 3 (Homo sapiens), sequence (Q14994 whole entry, looked up): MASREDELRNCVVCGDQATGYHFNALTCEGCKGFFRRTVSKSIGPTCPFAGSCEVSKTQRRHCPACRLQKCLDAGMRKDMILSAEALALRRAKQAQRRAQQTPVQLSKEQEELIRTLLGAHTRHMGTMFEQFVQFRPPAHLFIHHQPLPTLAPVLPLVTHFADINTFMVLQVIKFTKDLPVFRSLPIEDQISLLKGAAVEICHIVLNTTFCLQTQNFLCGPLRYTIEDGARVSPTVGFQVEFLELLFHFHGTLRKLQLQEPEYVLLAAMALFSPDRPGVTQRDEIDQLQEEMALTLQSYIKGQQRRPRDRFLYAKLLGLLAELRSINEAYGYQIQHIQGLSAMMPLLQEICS
In short: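 HepG2 cells stably co-transfected with hCAR and a CYP2B6-2.2kb luciferase reporter were seeded 4 h before compound addition at 15 concentrations. Cells were stimulated with 50 nM CITCO (final) for 24 h at 37 C; luciferase luminescence was then read.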

[4] = target: Nuclear receptor subfamily 1 group I member 3 (Homo sapiens) (UniProt Q14994); assay: qHTS assay to identify small molecule agonists of the constitutive androstane receptor (CAR) signaling pathway (AID 1224839);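 further: HepG2 cells stably carrying human CAR and a CYP2B6 luciferase reporter; nearly all actives have a fitted effect of over 15% in size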
In short: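 Readout: firefly luciferase luminescence via ONE-Glo. System: HepG2 double-stable for hCAR and CYP2B6-2.2kb. Conditions: 15-point compound titration, PK11195 at 0.75 uM final, 24 h incubation.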

[5] = target: Thyrotropin receptor (Homo sapiens) (UniProt P16473); assay: qHTS assay to identify small molecule agonists of the thyroid stimulating hormone receptor (TSHR) signaling pathway (AID 1224843; calls by dose curve; further: nearly all actives have a fitted effect of over 45% in size)
Thyrotropin receptor (Homo sapiens), sequence (P16473 whole entry, looked up): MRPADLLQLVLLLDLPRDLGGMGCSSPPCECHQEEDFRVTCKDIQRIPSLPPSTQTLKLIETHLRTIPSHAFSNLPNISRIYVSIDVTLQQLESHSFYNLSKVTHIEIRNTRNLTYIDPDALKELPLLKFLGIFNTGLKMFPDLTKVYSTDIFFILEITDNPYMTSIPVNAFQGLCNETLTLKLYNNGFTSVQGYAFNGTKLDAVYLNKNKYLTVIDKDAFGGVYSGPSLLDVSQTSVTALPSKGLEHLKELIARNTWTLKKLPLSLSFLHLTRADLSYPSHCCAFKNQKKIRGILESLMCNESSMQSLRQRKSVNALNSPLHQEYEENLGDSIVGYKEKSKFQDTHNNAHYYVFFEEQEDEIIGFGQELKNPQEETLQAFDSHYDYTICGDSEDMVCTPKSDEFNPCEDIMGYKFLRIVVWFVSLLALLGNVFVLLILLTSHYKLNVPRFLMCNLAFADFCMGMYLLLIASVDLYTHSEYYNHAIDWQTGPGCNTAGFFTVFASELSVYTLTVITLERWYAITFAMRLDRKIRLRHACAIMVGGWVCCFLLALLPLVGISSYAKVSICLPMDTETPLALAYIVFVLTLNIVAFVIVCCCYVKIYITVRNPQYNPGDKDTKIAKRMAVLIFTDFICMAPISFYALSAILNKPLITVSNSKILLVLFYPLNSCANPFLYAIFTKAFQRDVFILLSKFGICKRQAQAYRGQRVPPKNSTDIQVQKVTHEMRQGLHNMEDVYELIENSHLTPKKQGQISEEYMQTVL
In short: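 TSHR-expressing HEK293 cells (800 per well) were exposed to compounds for 30 min at room temperature. cAMP was then detected by HTRF competition with cAMP-d2 and anti-cAMP cryptate, read after 1 h at room temperature. Fifteen concentrations, triplicate.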

[6] = qHTS assay to identify small molecule agonists of the hypoxia (HIF-1) signaling pathway - cell viability counter screen (AID 1224844; calls by dose curve; further: nearly all actives have a fitted effect of over 50% in size; further: potency means the concentration at half of the fitted maximal effect)
In short: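 HRE-bla ME-180 cells in medium with 0.5% dialyzed FBS were preincubated 5 hrs at 37C, exposed to compounds for 17 hrs, then viability was read as CellTiter-Glo luminescence after 30 min at room temperature, in the reporter wells.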

[7] = qHTS assay to identify small molecule agonists of the hypoxia (HIF-1) signaling pathway (AID 1224846; active means well fitted activation curve with a large enough effect in the signal ratio in the repeat runs, not every such curve was filed as active; the % refers to the signal ratio)
In short: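 HRE-bla ME-180 cells (beta-lactamase reporter under hypoxia response element) were plated at 2,000 cells/well in medium with 0.5% dialyzed FBS, rested 5 hrs, then given compounds in DMSO for 17 hrs at 37C, 5% CO2. Reporter induction was read with CCF4-AM FRET substrate.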

[8] = qHTS assay to identify small molecule agonists of H2AX - cell viability counter screen (AID 1224847; calls by dose curve; further: nearly all actives have a fitted effect of over 30% in size; further: potency means the concentration at half of the fitted maximal effect)
In short: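 For this counter screen, overnight-attached CHO-K1 cells received test compounds (15 concentrations, 0.76% DMSO final); 3 hr later at 37C, CellTiter-Glo reagent was added and luminescence recorded after 30 min at room temperature.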

[9] = qHTS RealTime-Glo MT Cell Viability Assay in HepG2 cells - 24 hour (AID 1224867); further: nearly all actives have a fitted effect of over 50% in size; further: potency means the concentration at half of the fitted maximal effect
In short: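 HepG2 suspension premixed with RealTime-Glo reagents is plated at 600 cells per well and left 5 h at 37 C/5% CO2. Compounds in DMSO then go in, and bioluminescence reflecting viable cell number is recorded over 40 h.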

[10] = qHTS RealTime-Glo MT Cell Viability Assay in HEK293 cells - 32 hour (AID 1224868); further: nearly all actives have a fitted effect of over 50% in size; further: potency means the concentration at half of the fitted maximal effect
In short: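 Reads taken at 0, 8, 16, 24, 32 and 40 h from the same wells. HEK293 cells (600/well) carried RealTime-Glo reagents from seeding, with compound added after a 5 h settle at 37 C.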

[11] = qHTS RealTime-Glo MT Cell Viability Assay in HepG2 cells - 40 hour (AID 1224870); further: nearly all actives have a fitted effect of over 50% in size; further: potency means the concentration at half of the fitted maximal effect
In short: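 HepG2 cells mixed with RealTime-Glo MT reagents (NanoLuc plus cell-permeant prosubstrate) were seeded at 600 cells/well, incubated 5 h at 37 C/5% CO2, then pinned with compounds in DMSO; nonlytic luminescence tracked viability during 40 h treatment.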

[12] = qHTS assay to identify small molecule agonists of the constitutive androstane receptor (CAR) signaling pathway - cell viability counter screen (AID 1224836); further: nearly all actives have a fitted effect of over 45% in size
In short: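 Double-stable HepG2 hepatoma cells (hCAR plus CYP2B6-2.2kb) are treated for 23 h at 37 C with test compounds in 15-point concentration series. PK11195 at 0.75 uM final is co-added. Cell viability is quantified by CellTiter-Fluor.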

[13] = qHTS assay to identify small molecule antagonists of the constitutive androstane receptor (CAR) signaling pathway - cell viability counter screen (AID 1224837); further: nearly all actives have a fitted effect of over 45% in size; further: potency means the concentration at half of the fitted maximal effect
In short: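 HepG2 cells stably expressing hCAR and a CYP2B6-2.2kb reporter were plated and pre-incubated 4 hr at 37 C/5% CO2, then given compounds at 15 concentrations plus 50 nM CITCO (final). After 23 hr, viability was read by CellTiter-Fluor fluorescence.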

[14] = qHTS assay to identify small molecule agonists of H2AX (AID 1224845; active means well fitted activation curve with a large enough effect in the signal ratio in the repeat runs, not every such curve was filed as active; the % refers to the signal ratio)
In short: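 Wild-type CHO-K1 cells plated overnight, then exposed 3 hr at 37C to compounds at 15 concentrations (0.76% DMSO). Lysed, then HTRF anti-pH2AX(S139)-cryptate/anti-H2AX-d2 detection after 24 hr at room temperature; emissions 665 and 620 nm.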

[15] = A CellTox Green Cytotoxicity Assay to monitor cytotoxicity in HEK293 cells - 0 hour (AID 1224869); further: nearly all actives have a fitted effect of over 50% in size
In short: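 HEK293 cells premixed with CellTox Green dye were seeded at 600 cells/well and left 5 h at 37 C/5% CO2 before pin transfer of 23 nL compound in DMSO. Fluorescence from dye bound to dead-cell DNA was read during 40 h treatment.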

[16] = qHTS assay to identify small molecule antagonists of the estrogen related receptor signaling pathway with the pleiotropic PPARgamma coactivator (PGC) from Tox21 10K library (AID 1224841; call rule not given here; further: potency means the concentration at half of the fitted maximal effect)
In short: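 PGC/ERR reporter cells were seeded at 2,000 cells/well and held 6 hours at 37 C/5% CO2 before pin-tool addition of compounds in DMSO. After 18 hours at 37 C, One-Glo was added and luminescence read after 30 minutes at room temperature.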

[17] = qHTS assay to identify small molecule agonists of the estrogen related receptor (ERR) signaling pathway from Tox21 library (AID 1224849; calls by dose curve; further: nearly all actives have a fitted effect of over 15% in size); conditions: ERR reporter cell line, ONE-Glo luciferase, 18 h; at 92.4 µM (top of the series) unless noted
In short: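 ERR reporter cell line (NTP) seeded, rested 6 h at 37 C/5% CO2, then pinned with Tox21 compounds in DMSO. After 18 h at 37 C, ONE-Glo luciferase luminescence was read following 30 min at room temperature.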

[18] = qHTS assay to identify small molecule antagonists of the estrogen related receptor signaling pathway with the pleiotropic PPARgamma coactivator (PGC) from Tox21 10K library - cell viability counter screen (AID 1224840; active means well fitted cell-killing curve with a large enough effect in the repeat runs, not every such curve was filed as active; further: nearly all actives have a fitted effect of over 40% in size; further: potency means the concentration at half of the fitted maximal effect)
In short: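 PGC/ERR cells were seeded at 2,000 cells/well and left 6 hours at 37 C/5% CO2 before pin-tool addition of compounds in DMSO. After 17.5 hours at 37 C, CellTiter-Fluor was added and fluorescence read 30 minutes later.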

[19] = qHTS assay to identify small molecule agonists of the estrogen related receptor signaling pathway with the pleiotropic PPARgamma coactivator (PGC) from Tox21 10K library (AID 1224842); further: nearly all actives have a fitted effect of over 15% in size
In short: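 PGC/ERR reporter cells (NTP line) were seeded 2,000 per well, rested 6 h at 37 C/5% CO2, then pin-dosed with compounds in DMSO for 18 h at 37 C; luciferase read by One-Glo luminescence after 30 min at room temperature.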

[20] = qHTS assay to identify small molecule antagonists of the estrogen related receptor (ERR) signaling pathway from Tox21 library (AID 1224848)
In short: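 Cells: ERR line, 2,000/well; 6 h preincubation 37 C/5% CO2. Cpd in DMSO via pin tool; 18 h, 37 C. ONE-Glo, 30 min RT, luminescence.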

Structure (SMILES)	Potency [1]	Potency [2]	Potency [3]	Potency [4]	Potency [5]	Potency [6]	outcome [7]	Potency [8]	Potency [9]	Potency [10]	Potency [11]	Potency [12]	Potency [13]	Potency [14]	Potency [15]	Potency [16]	activity change, positive = activation [17]	Potency [18]	Potency [19]	Potency [20]
C=CC(C)(C)CC(=O)OC	1.22 µM (active)	inactive	15.4 µM (active)	inactive	inactive	12.3 µM (active)	inactive	inactive	inactive	1.38 µM (active)	inactive									
COC(=O)CC(=O)C(C)(C)C	inactive	inactive			inactive			inactive	inactive	inactive	inactive	inactive	inactive	inactive	inactive					
CNCCCC1c2ccccc2C=Cc2ccccc21	29.8 µM (active)	inactive			inactive			inactive	21.3 µM (active)					inactive	inactive	inactive	-23.5% [at 42.5 µM]			
O=C1OCCN1/N=C/c1ccc([N+](=O)[O-])o1	inactive	inactive		inactive	inactive	inactive	inactive	inactive	inactive	inactive	inactive	inactive			inactive					
C[C@@H]1C[C@H]2[C@@H]3CCC4=CC(=O)C=C[C@]4(C)[C@@]3(F)[C@@H](O)C[C@]2(C)[C@@]1(O)C(=O)CO	inactive			inactive				inactive	inactive	inactive	inactive	inactive	inactive	inactive	inactive			inactive		
COc1cc2ncnc(Nc3ccc(F)c(Cl)c3)c2cc1OCCCN1CCOCC1	21.1 µM (active)	inactive	inactive	inactive	inactive		inactive	55.2 µM (active)		9.52 µM (active)	26.8 µM (active)			inactive			-47.8% [at 42.5 µM]		inactive	13.3 µM (active)
CC(COc1ccc(C(C)(C)C)cc1)OS(=O)OCCCl (stereo not drawn)	0.488 µM (active)	inactive	1.73 µM (active)	inactive	inactive	1.75 µM (active)	inactive	inactive	inactive		inactive		0.274 µM (active)		inactive	1.23 µM (active)	-72.8%	0.614 µM (active)	inactive	0.614 µM (active)
O=C(O)c1snc(Cl)c1Cl	inactive			inactive	inactive	inactive		inactive	inactive	inactive	inactive	inactive	inactive	inactive	inactive					
CC(=O)OCC(=O)[C@@]12OC(C)(C)O[C@@H]1C[C@H]1[C@@H]3C[C@H](F)C4=CC(=O)C=C[C@]4(C)[C@@]3(F)[C@@H](O)C[C@@]12C	inactive	inactive			inactive	inactive		inactive	inactive		inactive	inactive	inactive	inactive	inactive					
CN1CCN(CCCN2c3ccccc3Sc3ccc(S(=O)(=O)N(C)C)cc32)CC1	26.6 µM (active)	inactive		inactive			inactive								inactive		-33.1% [at 42.5 µM]		inactive	
Oc1ccc(Nc2ccccc2)cc1		inactive	inactive		inactive		inactive	inactive		21.9 µM (active)	inactive	inactive	inactive		inactive	inactive	-35.9%		inactive	24.3 µM (active)
N#C/C(=C1/SC[C@@H](c2ccc(Cl)cc2Cl)S1)n1ccnc1		inactive			inactive	inactive	inactive	inactive	inactive		inactive	inactive	inactive	inactive		23.7 µM (active)	-40.9% [at 42.5 µM]	inactive	inactive	
Cc1c(C(=O)NN2CCCCC2)nn(-c2ccc(Cl)cc2Cl)c1-c1ccc(Cl)cc1		inactive		inactive	inactive	21.3 µM (active)		inactive	inactive		inactive	inactive	inactive		inactive			inactive		
